From PubChem
PrPC TRFRET: cell surface PrPC inhibition, primary TR-FRET screen. P04156. TR-FRET read-out. inhibition, % at 13.8 µM. 0.43% of 370,000 active; in the data active = inhibition above about 24%; also: 0% = median of the test wells and 100% = reference compound wells
PfHsp40 yeast: rescue of PfHsp40-mediated yeast toxicity; 0.68% of 340,000 active; S. cerevisiae expressing PfHsp40, growth rescue, ATP luminescence; AID 504582; growth rescue, % at 12.5 µM; in the data active = growth rescue above about 28%, passing the limit was not always enough; inconclusive = no clear call, values can overlap the other calls;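 also: yeast W303a lacking pdr1 and pdr3 grown in galactose medium; growth measured after three days at 30 °C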
PriA SSB inh: inhibitors of Klebsiella pneumoniae PriA binding to SSB C-terminal tail; AlphaScreen SSBct-PriA binding, biotinylated peptide; inhibition, % at 33 µM; 0.6% of 430,000 active; in the data active = inhibition mostly above about 37%, no sharp cut-off; inactive = mostly below about 20%;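 also: plate controls were negative control peptide for no effect and reference peptide for full effect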
3CLpro inhibitor: SARS-CoV 3CLpro protease inhibition | P0C6X7 | recombinant SARS-CoV 3CLpro, quenched FRET peptide cleavage | inhibition, % at 6 µM | 0.14% of 290,000 active | AID 1706; in the data active = inhibition above about 12%
PrP UTR inh: inhibition of PrP 5' UTR reporter expression; cell-based PrP 5' UTR mRNA reporter, plate reader; inhibition, % (no concentration beside the values); 0.35% of 340,000 active; AID 488862; in the data active = inhibition above about 52%; also: 0 = median of the neutral control wells
Vc quorum ag: quorum light induction in luxS cqsA deficient V. cholerae; activation, % at 18.7 µM; V. cholerae BH1578 lux reporter, luminescence, 6 h; AID 588436; 0.16% of 350,000 active; in the data active = activation mostly above about 9.7%, no sharp cut-off; inconclusive = no clear call, values can overlap the other calls; inactive = mostly below about 3.7%
Starred values were filed as active, the others as inactive; i = inactive; ? = inconclusive; / = not tested or not shown; + = active, no number; ! = not confirmed by another sample. Sampled rows, rich in hits. Any-hit rate of the full collection: about 1.6%.

SMILES | PrPC TRFRET | PfHsp40 yeast | PriA SSB inh | 3CLpro inhibitor | PrP UTR inh | Vc quorum ag
Oc1ccccc1-[n+]1c(-c2ccccc2)cc(-c2ccccc2)c(O)c1-c1ccccc1 | -2 | 42* | 10 | / | -8 | -1
Nc1nc(-c2ccccn2)cs1 | / | / | 94* | / | / | /
Cc1noc(C)c1CC(=O)NCC1CCN(C(=O)c2cc3ccccc3o2)CC1 | / | / | 2 | / | / | /
CCOc1ccc2nc(N(CCN(C)C)C(=O)c3cc4ccccc4cc3OC)sc2c1 | / | 1 | 44*! | -3 | -14 | -5
CCCN1CCCc2cc(CCNS(=O)(=O)c3ccc(CC)cc3)ccc21 | / | / | 51* | / | / | /
Cc1cc2ncc3c(n2n1)CCN(S(=O)(=O)c1c(C)noc1C)C3 | / | / | -7 | / | / | /
O=C(N[C@H]1CCN(c2ccc(C(F)(F)F)cn2)C1)c1cc(-c2ccco2)[nH]n1 | / | / | 3 | / | / | /
Cc1nc(-c2ccccn2)n[nH]1 | / | / | 99*! | / | / | /
CCCN1CCCc2cc(CCNC(=O)CC)ccc21 | / | / | 52 | / | / | /
COc1ccc(CCNC(=O)COC(=O)c2ccc([N+](=O)[O-])o2)cc1 | -14 | 123* | -2 | / | -21 | i
N#C/C(=C/c1cn(-c2ccccc2)nc1-c1cccc(OCc2ccc(F)cc2)c1)C(=O)NCCCn1ccnc1 | 2 | -2 | 24 | 2 | 0 | 0
O=C(O)CCC(=O)c1ccc2sc3ccccc3c2c1 | 6 | 122* | -6 | / | 24 | -1
COc1ccc(NC(=S)N/N=C2\CC(C)(C)Oc3ccc(OC)cc32)cc1 | 11 | 0 | / | 4 | -5 | -1
O=c1c2c(nc(SC(c3ccccc3)c3ccccc3)n1-c1ccc(F)cc1)CCS2 | / | / | -24 | / | / | /
CCCCOc1ccc(-c2csc(N)n2)cc1[N+](=O)[O-] | 6 | 141* | 17 | 4 | -79 | 0
Oc1c(Br)cc(Br)cc1/C=N/NC(=S)N[C@H]1CC2C=CC1C2 (some centres not stated) | 1 | 78* | / | 8 | -24 | -1
CN1CCCc2cc(CCNS(=O)(=O)c3cccs3)ccc21 | / | / | 71* | / | / | /
Cc1cccn2cc(CCNC(=O)C3CCCCC3)nc12 | / | / | -13 | / | / | /
COc1ccc(-c2cn3cccnc3n2)cc1NC(=O)CC1CCCCC1 | / | / | 0 | / | / | /
O=[N+]([O-])c1ccc(NN=Cc2ccc[nH]2)cc1 | / | / | 55* | / | / | /
Cc1ccc(S(=O)(=O)N2N=C(c3ccc(Br)cc3)C[C@H]2c2ccccc2)cc1 | / | / | -20 | / | / | /
CCOC(=O)c1cc2c(=O)n3ccccc3nc2n(Cc2ccccc2)c1=NC(=O)c1cccc(OC)c1OC | / | / | -1 | / | / | /
Cc1cc(C)c(S(=O)(=O)N=C2C=C(Sc3ncn[nH]3)C(=O)c3ccccc32)cc1C | / | / | 11 | / | / | /
Cc1cc(C)c2c(CC(=O)N3CCN(c4ccccc4F)CC3)coc2c1 | / | / | -4 | / | / | /
Cc1cc(C(=O)Nc2nc(C(=O)Nc3ccc4c(c3)Cc3ccccc3-4)co2)no1 | / | / | -8 | / | / | /
SMILES | PrPC TRFRET | PfHsp40 yeast | PriA SSB inh | 3CLpro inhibitor | PrP UTR inh | Vc quorum ag
CC(C)(C)Nc1nc(N2CCCC2)nc(N2CCCC2)n1 | 12 | 0 | -14 | -6 | -13 | 17*
C/C(N)=C(/C#N)C(=O)CSc1nc2ccccc2c(=O)n1Cc1ccc(F)cc1 | -2 | 7 | -11 | 0 | / | -4
COc1ccc2nc(NC(=O)c3ccccc3)sc2c1 | / | / | -4 | / | / | /
Cc1ccc2sc(N(Cc3cccnc3)C(=O)COc3ccc(Cl)cc3)nc2c1C | / | / | -21 | / | / | /
Nc1ccc(N=Nc2ccccc2)c2cccnc12 | -14 | 1 | 59* | 6 | / | 1
COc1ccc(S(=O)(=O)N2CCCCC2)cc1C(=O)Nc1ccc(S(C)(=O)=O)cc1 | / | / | -17 | / | / | /
Cc1nc(SCC(=O)Nc2cc(Cl)ccc2[N+](=O)[O-])nc(C)c1C | -23 | 1 | 52* | -1 | -31 | i
O=C1OCC2=C1C(c1ccc(F)cc1)c1cc3c(cc1N2)OCO3 (configuration not stated) | 13 | 1 | -18 | -7 | 50 | -2
CCOC(=O)CSC1=NC(=O)/C(=C\c2ccc(Cl)cc2)S1 | -8 | 40* | 0 | 2 | -22 | i
O=C(Cn1c(N2CCN(c3ccccc3)CC2)nc2ccccc2c1=O)NCCc1cccs1 | / | / | -18 | / | / | /
c1ccc(-c2ncc(-c3ccn[nH]3)s2)cc1 | -12 | 65* | -2 | 2 | -41 | 0
COc1ccc(OC)c(-c2cc(C3CCN(c4ncccc4[N+](=O)[O-])CC3)[nH]n2)c1 | 3 | 1 | 65* | 7 | -4 | i
C/C(=N/NC(=O)c1cc2ccccc2cc1O)c1ccco1 | 2 | 77* | / | -1 | -51 | -1
O=C(N/N=C/c1cc2c3c(c1O)CCCN3CCC2)c1ccccc1O | -6 | 176* | / | 3 | 33 | 0
C=CCOC(Cn1ccnc1)c1ccc(Cl)cc1Cl (configuration not stated) | 10 | 326* | -24 | / | -20 | i
CCc1c(C)nc(-n2nc(C)cc2N)[nH]c1=O | / | / | 93* | / | / | /
O=C(Nc1ccc(SC(F)(F)F)cc1)C(F)(F)F | / | / | -21 | / | / | /
Cc1csc(NC(=O)CSc2ccc(NC(=O)c3ccccc3F)nn2)n1 | / | / | 1 | / | / | /
Clc1cccc(CON/C=N/c2ncnc3sccc23)c1 | 15 | 812* | / | 5 | -10 | i
CN(C)C(=S)SCSC(=S)N(C)C | / | / | 3 | / | / | /
O=C(Nc1c2c(nn1-c1ccc(Cl)cc1)CS(=O)(=O)C2)c1ccc2c(c1)OCO2 | -7 | 1 | -13 | 0 | / | 3
CC1=CC(=O)N(c2ccc(C)cc2)[C@@H]1c1ccc(Cl)cc1 | / | / | -5 | / | / | /
COc1ccc(N=c2cc(-c3ccc(O)cc3)oc3ccccc23)cc1 | -8 | 3 | 42* | -3 | -9 | 0
COc1ccc(-c2nc(C)c(CCNS(=O)(=O)c3cccc([N+](=O)[O-])c3)s2)cc1 | / | / | 0 | / | / | /
O=S(=O)(CCOc1ccccc1)NCC1(c2cccs2)CCOCC1 | / | / | -20 | / | / | /
SMILES | PrPC TRFRET | PfHsp40 yeast | PriA SSB inh | 3CLpro inhibitor | PrP UTR inh | Vc quorum ag
Cc1ccccc1NC(C)C(=O)N/N=C/c1ccccc1OCc1cccc(Br)c1 (configuration not stated) | 9 | 35* | / | 8 | -11 | i
CCSc1cccc(C(=O)Nc2cc(C)nn2C)c1 | / | / | -10 | / | / | /
O=C(NC1CCN(C(=O)Nc2cccc(F)c2)CC1)c1ccco1 | 6 | -1 | 58* | 2 | -27 | -4
COc1ccc(NC(=O)Cn2nc3ccc(SC4CCCCC4)nn3c2=O)cc1OC | / | / | -7 | / | / | /
CC(C)S(=O)(=O)c1ccc(C(=O)Nc2nc(-c3ccccn3)cs2)cc1 | / | / | 106* | / | / | /
CCN(Cc1ccccc1)S(=O)(=O)c1ccc(C(=O)N(CCCN(C)C)c2nc3cc(C)cc(C)c3s2)cc1 | -12 | 7 | 43* | / | -2 | i
